Results filed as inconclusive are left out. Values without a mark were called inactive. Activity calls are given as the source filed them. The call rests on the fitted dose curve; in most records, active means well fitted cell-killing curve with a large enough effect; inconclusive means small, poorly fitted or top-dose-only effect, or effect the other way; inactive means no such curve, though single readings can be large or run the other way.
experiment: Quantitative High-Throughput drug screen in 47 multiple myeloma cell lines against the NCATS MIPE library collection: OCIMY1_PLB cell viability assay (AID 1918979); conditions: OCI-MY1 myeloma viability, CellTiter-Glo ATP, 48 h; series mostly up to 45.8 µM; viability: at the top concentration; further: nearly all actives have a fitted effect of over 35% in size
Description: PI: Beverly A. Mock Ph.D.
Laboratory of Cancer Biology and Genetics,
Center for Cancer Research, National Cancer Institute,
National Institute of Health, Bethesda, Maryland
Drug resistance and disease progression are common in multiple myeloma (MM) patients, underscoring the need for new therapeutic combinations. […] We hypothesized that effective combinations would reduce MYC expression and enhance p16 activity. […] These preclinical data identify potentially useful drug combinations for evaluation in drug-resistant MM and reveal potential mechanisms of combined drug sensitivity.
Described herein is the primary MIPE qHTS used to cherrypick compounds. Validated compounds were then further tested for potential synergistic activiy.
[1] Peat TJ, Gaikwad SM, Dubois W, Gyabaah-Kessie N, Zhang S, Gorjifard S, Phyo Z, Andres M, Hughitt VK, Simpson RM, Miller MA, Girvin AT, Taylor A, Williams D, D'Antonio N, Zhang Y, Rajagopalan A, Flietner E, Wilson K, Zhang X, Shinn P, Klumpp-Thomas C, McKnight C, Itkin Z, Chen L, Kazandijian D, Zhang J, Michalowski AM, Simmons JK, Keats J, Thomas CJ, Mock BA. Drug combinations identified by high-throughput screening promote cell cycle transition and upregulate Smad pathways in myeloma. Cancer Lett. 2023 Aug 1;568:216284. doi: 10.1016/j.canlet.2023.216284. Epub 2023 Jun 24. PMID: 37356470; PMCID: PMC10408729.
SEQUENCE No. (e.g., 1, 2, 3, etc.); […] (e.g., Cells, Incubation, Reagent, etc.); VALUE and DESCRIPTION.
1; Cells; 5 uL; white, solid bottom 1536-well Greiner assay plate.
2; Compounds; 23 nL; Kalypsis pin tool (Wako USA) equipped with a 1536-well pin head to transfer to the assay plates.
3; Incubation; 48 hours; 37C incubation.
4; Reagent;5uL; CellTiter Glo (Promega).
5; Detector; 425V; Luminescence; Viewlux PerkinElmer.
NOTES (numbers refer to Sequence numbers above)
1. The cell-based screening methods employed in this study were like those previously published. Briefly, the corresponding myeloma cell lines were screened in 1,536-well plates with 500 cells, 5-uL per well for inhibition of cell viability (assessed by measuring ATP levels with CellTiterGlo).
2. NCATS MIPE 4.0 library of approved and investigational drugs were added using the Kalypsis pin tool. Wells treated with DMSO only for 100% viability and media only for 0% viability were used as controls.
3. The assay plates were covered and incubated for 48 hours in a 37C, 5% CO2 incubator with controlled humidity.
4. After 48 hours, CellTilter-GloTM luminescent substrate mix (Promega) reagent was added to the assay plate and plates we incubated for 5 min at room temperature.
5. Signal was measured as median relative luminescence units on a ViewLux (PerkinElmer) multiplate reader.
[1] Heske CM, Davis MI, Baumgart JT, Wilson K, Gormally MV, Chen L, Zhang X, Ceribelli M, Duveau DY, Guha R, Ferrer M, Arnaldez FI, Ji J, Tran HL, Zhang Y, Mendoza A, Helman LJ, Thomas CJ. Matrix Screen Identifies Synergistic Combination of PARP Inhibitors and Nicotinamide Phosphoribosyltransferase (NAMPT) Inhibitors in Ewing Sarcoma. Clin Cancer Res. 2017 Dec 1;23(23):7301-7311. doi: 10.1158/1078-0432.CCR-17-1121. Epub 2017 Sep 12. PMID: 28899971; PMCID: PMC6636827.
Potency means the concentration at half of the fitted maximal effect.

| Structure (SMILES) | viability | Potency |
| --- | --- | --- |
| O=C1NC(=O)C(=Cc2ccc(-c3ccc(F)cc3O)o2)S1 | 98.3% |  |
| CNC(=O)c1c(-c2ccc(F)cc2)oc2cc(N(CCO)S(C)(=O)=O)c(C3CC3)cc12 |  | 18.7 µM (active) |
| CCC(=O)NCC[C@@H]1CCc2ccc3c(c21)CCO3 | 93.2% |  |
| CC(C)CN(C[C@@H](O)[C@H](Cc1ccccc1)NC(=O)O[C@H]1CO[C@H]2OCC[C@H]21)S(=O)(=O)c1ccc(N)cc1 | 105% |  |
| CC(C)(OCc1nn(Cc2ccccc2)c2ccccc12)C(=O)O | 99.7% |  |
| CC(C)(O)CC(=O)NCCn1ccc2ncnc(Nc3ccc(Oc4cccc(C(F)(F)F)c4)c(Cl)c3)c21 | 104% |  |
| CC(C)c1onc(-c2c(Cl)cccc2Cl)c1COc1ccc(C=Cc2cccc(C(=O)O)c2)c(Cl)c1 | 111% |  |
| Cc1cc(OCCCS(C)(=O)=O)cc(C)c1-c1cccc(COc2ccc3c(c2)OC[C@H]3CC(=O)O)c1 | 106% |  |
| COc1ccc(-c2nc3ccc(C4=NNC(=O)CC4C)cc3[nH]2)cc1 (stereo not given) | 114% |  |
| NC(=O)c1ccc(N(C(N)=O)c2c(F)cccc2F)nc1-c1ccc(F)cc1F | 96.1% |  |
| OC[C@H]1O[C@@H](OCCc2ccc(O)cc2)[C@H](O)[C@@H](O)[C@H]1O | 104% |  |
| CNC1CCC(N(Cc2cccc(-c3ccncc3)c2)C(=O)c2sc3ccccc3c2Cl)CC1 (stereo not given) |  | 23.5 µM (active) |
| c1ccc(-c2oc3ncnc(NC[C@@H]4CCCO4)c3c2-c2ccccc2)cc1 | 105% |  |
| CN(C)c1nc(Cc2ccc(NC(=O)c3ccc(C(F)(F)F)cc3)cc2)nc(N(C)C)c1CC(=O)O | 110% |  |
| Cc1cccc(Nc2nc(N[C@@H]3CCCC[C@H]3N)ncc2C(N)=O)c1 |  | 26.4 µM (active) |
| COc1cc(F)c(C(C)C)cc1-c1ccc(C(F)(F)F)cc1CN1C(=O)O[C@H](c2cc(C(F)(F)F)cc(C(F)(F)F)c2)[C@@H]1C | 115% |  |
| O=C(O)C1=NC(C(=O)O)CC(C=CN2c3cc(O)c(OC4OC(CO)C(O)C(O)C4O)cc3CC2C(=O)O)=C1 (stereo not given) | 104% |  |
| C[C@H]1COC2=C1C(=O)C(=O)c1c2ccc2c1CCCC2(C)C | 85.8% |  |
| CO[C@H]1C=CO[C@@]2(C)Oc3c(C)c(O)c4c(O)c(c(C=NN5CCN(C)CC5)c(O)c4c3C2=O)NC(=O)C(C)=CC=C[C@H](C)[C@H](O)[C@@H](C)[C@@H](O)[C@@H](C)[C@H](OC(C)=O)[C@H]1C | 111% [at 15.3 µM] |  |
| CCN1CCN(c2ccc(Nc3cc(N(C)C(=O)Nc4c(Cl)c(OC)cc(OC)c4Cl)ncn3)cc2)CC1 | 101% |  |

| Structure (SMILES) | viability | Potency |
| --- | --- | --- |
| CCN(CC)CCCCNc1nc2cc(Cl)c(Cl)cc2nc1-c1ccc(-c2cccs2)s1 |  | 14.8 µM (active) |
| CC(NCCc1ccc(O)cc1)C(O)c1ccc(O)cc1 (stereo not given) | 122% |  |
| CN1CCc2c(n(Cc3ccc(C(=O)NO)cc3)c3ccccc23)C1 |  | 18.7 µM (active) |
| O=C(O)C1=CC(O)C(O)[C@H](O)C1 (stereo not given in full) | 108% |  |
| CN1CC(=O)NC1=NC(=O)Nc1cccc(Cl)c1 |  | 26.4 µM (active) |
| Cc1csc(-c2nnc(Nc3ccc(Oc4ncccc4-c4ccnc(N)n4)cc3)c3ccccc23)c1 |  | 5.26 µM (active) |
| C[C@@H]1CC=CC=CC=CC=C[C@@H](O[C@@H]2O[C@H](C)[C@@H](O)[C@H](N)[C@H]2O)C[C@@H]2O[C@](O)(C[C@@H](O)C[C@@H]3O[C@@H]3C=CC(=O)O1)C[C@H](O)[C@@H]2C(=O)O |  | 9.35 µM (active) |
| N#Cc1c(N(CC(=O)O)CC(=O)O)sc(C(=O)O)c1CC(=O)O | 130% |  |
| NC(=O)c1ncn([C@@H]2O[C@H](CO)[C@@H](O)[C@@H]2O)n1 | 111% |  |
| CC[C@H](C=C[C@@H](C)[C@H]1CC[C@H]2[C@@H]3CC=C4C[C@@H](O)CC[C@]4(C)[C@@H]3CC[C@]12C)C(C)C | 116% [at 23.2 µM] |  |
| CCCCC(C=O)NC(=O)C(CC(C)C)NC(=O)OCc1ccccc1 (stereo not given) | 96.7% |  |
| CCOC(=O)[C@H](CCc1ccccc1)N[C@@H](C)C(=O)N1CCCC1C(=O)O (stereo not given in full) | 96.1% |  |
| CN(C)CCOc1cc(-c2cn[nH]c2)ccc1NC(=O)C1COc2ccccc2O1 (stereo not given) | 79.2% |  |
| Cc1cc2nc3c(=O)[nH]c(=O)nc-3n(CC(O)C(O)C(O)CO)c2cc1C (stereo not given) | 96.2% |  |
| Cc1cc(NC(=O)Nc2ccc(N(C)C)cc2)c2cc(F)cc(F)c2n1 | 94.7% |  |
| CN(C)N=Nc1nc[nH]c1C(N)=O | 122% |  |
| C=CC[N+]1([C@H]2C[C@H]3[C@@H]4CC[C@H]5C[C@H](O)[C@@H](N6CCOCC6)C[C@]5(C)[C@@H]4CC[C@]3(C)[C@H]2OC(C)=O)CCCC1 | 103% |  |
| Cc1cc2c(cc1C1(c3ccc(C(=O)O)cn3)CC1)C(C)(C)CCC2(C)C |  | 0.0015 µM (active) |
| O=C(c1ccc(C(=O)N2CCC(N3CCCC3)CC2)c(Nc2ccccc2)c1)N1CCC(N2CCCC2)CC1 | 111% |  |
| CN[C@@H]1[C@@H](O)[C@@H](O[C@@H]2[C@@H](O)[C@H](O[C@H]3O[C@H](CN)[C@@H](O)[C@H](O)[C@@H]3O)[C@@H](N)C[C@@H]2NC(=O)[C@@H](O)CN)OC[C@]1(C)O | 109% |  |

Reference: PubChem BioAssay (NCATS)
